# Results as given in the supplement of paper PMC8728848.
# The full list was thinned out, with the strongest signals kept by preference.
# B1: Aap brpt (Staphylococcus epidermidis) (protein)
# chain: VDGDPITSTEEIPFDKKREFDPNLAPGTEKVVQKGEPGTKTITTPTTKNPLTGEKVGEGEPTEKITKQPVDEIVHYGGEEIKTGHKDEFDPNAPKGSQTTQPGKPGVKNPDTGEVVTPPVDDVTKYGPVDGDPITSTEEIPFDKKREFDPNLAPGTEKVVQKGEPGTKTITTPTTKNPLTGEKVGEGEPTEKITKQPVDEIVHYGGEEIKPGHKDEFDPNAPKGSQEDVPGKPGVKNPDTGEVVTPPVDDVTKYGPVDGDSITSTEEIPFDKKREFDPNLAPGTEKVVQKGEPGTKTITTPTTKNPLTGEKVGEGEPTEKITKQPVDEIVHYGGEQIPQGHKDEFDPNAPVDSKTEVPGKPGVKNPDTGEVVTPPVDDVTKYGPVDGDSITSTEEIPFDKKREFDPNLAPGTEKVVQKGEPGTKTITTPTTKNPLTGEKVGEGKSTEKVTKQPVDEIVEYGPTK
# Columns and labels:
# Test in all cases: glycan array binding signal (z-score within array); higher = stronger binding
# Details in all cases: glycan notation: IUPAC condensed, linker removed
# Fuc(a1-2)Gal(b1-3)GalNAc = target: Fuc(a1-2)Gal(b1-3)GalNAc
# Method in brief: (§1)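 Columns mapping to the same glycan were averaged after glycan names were converted to IUPAC-condensed notation. The data come from 3228 arrays in the Consortium for Functional Glycomics database, limited to those with an available protein sequence. Binding is reported as a within-array Z-score averaged across arrays of one protein sequence and across linkers.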
# [1] = target: Fuc(a1-2)Gal(b1-3)GalNAc(b1-4)[Neu5Ac(a2-3)]Gal(b1-4)Glc
# Method in brief: as §1
# [2] = target: Fuc(a1-2)Gal(b1-3)GlcNAc(b1-3)[Gal(b1-4)GlcNAc(b1-6)]Gal(b1-4)Glc
# Method in brief: as §1
# [3] = target: Fuc(a1-2)Gal(b1-4)[Fuc(a1-3)]GlcNAc(b1-3)Gal(b1-4)[Fuc(a1-3)]GlcNAc
# Method in brief: as §1
# [4] = target: Fuc(a1-2)[Gal(a1-3)]Gal(b1-4)Glc
# Method in brief: as §1
# [5] = target: Fuc(a1-2)[GalNAc(a1-3)]Gal(b1-4)GlcNAc(b1-2)Man(a1-3)[Fuc(a1-2)[GalNAc(a1-3)]Gal(b1-4)GlcNAc(b1-2)Man(a1-6)]Man(b1-4)GlcNAc(b1-4)[Fuc(a1-6)]GlcNAc
# Method in brief: as §1
# [6] = target: Fuc(a1-2)[GalNAc(a1-3)]Gal(b1-4)GlcNAc(b1-3)GalNAc
# Method in brief: as §1
# [7] = target: Fuc(a1-3)[Gal(b1-4)]Glc6S
# Method in brief: as §1
# [8] = target: Fuc(a1-3)[Gal3S(b1-4)]Glc
# Method in brief: as §1
# Gal(a1-3)Gal = target: Gal(a1-3)Gal
# Method in brief: as §1
# [9] = target: Gal(a1-3)[Gal(a1-4)]Gal(b1-4)GlcNAc
# Method in brief: as §1
# [10] = target: Gal(b1-3)GlcNAc(b1-3)Gal(b1-3)GlcNAc
# Method in brief: as §1
# [11] = target: Gal(b1-3)GlcNAc(b1-3)Gal(b1-4)GlcNAc(b1-2)Man(a1-3)[Gal(b1-3)GlcNAc(b1-3)Gal(b1-4)GlcNAc(b1-2)Man(a1-6)]Man(b1-4)GlcNAc(b1-4)GlcNAc
# Method in brief: as §1
# [12] = target: Gal(b1-3)GlcNAc(b1-3)Gal(b1-4)GlcNAc(b1-3)Gal(b1-4)GlcNAc(b1-2)[Gal(b1-3)GlcNAc(b1-3)Gal(b1-4)GlcNAc(b1-3)Gal(b1-4)GlcNAc(b1-6)]Man(a1-6)[Gal(b1-3)GlcNAc(b1-3)Gal(b1-4)GlcNAc(b1-3)Gal(b1-4)GlcNAc(b1-2)Man(a1-3)]Man(b1-4)GlcNAc(b1-4)[Fuc(a1-6)]GlcNAc
# Method in brief: as §1
# [13] = target: Gal(b1-3)[Neu5Ac(a2-6)]GalNAc
# Method in brief: as §1
# Gal(b1-4)GlcNAc(b1-2)Man = target: Gal(b1-4)GlcNAc(b1-2)Man
# Method in brief: as §1
# [14] = target: Gal(b1-4)GlcNAc(b1-2)Man(a1-6)Man(b1-4)GlcNAc(b1-4)GlcNAc
# Method in brief: as §1
# [15] = target: Gal(b1-4)GlcNAc(b1-2)[Gal(b1-4)GlcNAc(b1-4)]Man(a1-3)[Gal(b1-4)GlcNAc(b1-2)[Gal(b1-4)GlcNAc(b1-6)]Man(a1-6)]Man(b1-4)GlcNAc(b1-4)GlcNAc
# Method in brief: as §1
# [16] = target: Gal(b1-4)GlcNAc(b1-2)[Gal(b1-4)GlcNAc(b1-4)]Man(a1-3)[GlcNAc(b1-4)][Gal(b1-4)GlcNAc(b1-2)[Gal(b1-4)GlcNAc(b1-6)]Man(a1-6)]Man(b1-4)GlcNAc(b1-4)GlcNAc
# Method in brief: as §1
# [17] = target: Gal(b1-4)GlcNAc(b1-3)Gal(b1-3)GalNAc
# Method in brief: as §1
# [18] = target: Gal(b1-4)GlcNAc(b1-3)Gal(b1-4)GlcNAc(b1-2)Man(a1-3)[Gal(b1-4)GlcNAc(b1-3)Gal(b1-4)GlcNAc(b1-2)Man(a1-6)]Man(b1-4)GlcNAc(b1-4)GlcNAc
# Method in brief: as §1
# [19] = target: Gal(b1-4)GlcNAc(b1-3)Gal(b1-4)GlcNAc(b1-2)Man(a1-3)[Gal(b1-4)GlcNAc(b1-3)Gal(b1-4)GlcNAc(b1-2)Man(a1-6)]Man(b1-4)GlcNAc(b1-4)[Fuc(a1-6)]GlcNAc
# Method in brief: as §1
# [20] = target: Gal(b1-4)GlcNAc(b1-3)Gal(b1-4)GlcNAc(b1-3)Gal(b1-4)GlcNAc
# Method in brief: as §1
# [21] = target: Gal(b1-4)GlcNAc(b1-3)Gal(b1-4)GlcNAc(b1-3)Gal(b1-4)GlcNAc(b1-2)[Gal(b1-4)GlcNAc(b1-3)Gal(b1-4)GlcNAc(b1-3)Gal(b1-4)GlcNAc(b1-6)]Man(a1-6)[Gal(b1-4)GlcNAc(b1-3)Gal(b1-4)GlcNAc(b1-3)Gal(b1-4)GlcNAc(b1-2)Man(a1-3)]Man(b1-4)GlcNAc(b1-4)[Fuc(a1-6)]GlcNAc
# Method in brief: as §1
# [22] = target: Gal(b1-4)GlcNAc(b1-3)Gal(b1-4)GlcNAc(b1-3)Gal(b1-4)GlcNAc(b1-3)Gal(b1-4)GlcNAc(b1-2)Man(a1-3)[Gal(b1-4)GlcNAc(b1-3)Gal(b1-4)GlcNAc(b1-3)Gal(b1-4)GlcNAc(b1-3)Gal(b1-4)GlcNAc(b1-2)Man(a1-6)]Man(b1-4)GlcNAc(b1-4)GlcNAc
# Method in brief: as §1
# [23] = target: Gal(b1-4)GlcNAc(b1-6)[Gal(b1-4)GlcNAc(b1-3)]GalNAc
# Method in brief: as §1
# [24] = target: Gal3S(b1-4)[Fuc(a1-3)]Glc6S
# Method in brief: as §1
# [25] = target: GlcNAc(a1-4)Gal(b1-3)GlcNAc
# Method in brief: as §1
binder,measurement,setting,value
B1,glycan array binding signal (z-score),Fuc(a1-2)Gal(b1-3)GalNAc,-1
same,glycan array binding signal (z-score),[1],-0.026
same,glycan array binding signal (z-score),[2],0.337
same,glycan array binding signal (z-score),[3],-0.951
same,glycan array binding signal (z-score),[4],-0.658
same,glycan array binding signal (z-score),[5],0.323
same,glycan array binding signal (z-score),[6],-2.27
same,glycan array binding signal (z-score),[7],0.738
same,glycan array binding signal (z-score),[8],0.077
same,glycan array binding signal (z-score),Gal(a1-3)Gal,2.41
same,glycan array binding signal (z-score),[9],0.93
same,glycan array binding signal (z-score),[10],-0.56
same,glycan array binding signal (z-score),[11],-0.969
same,glycan array binding signal (z-score),[12],-0.027
same,glycan array binding signal (z-score),[13],0.106
same,glycan array binding signal (z-score),Gal(b1-4)GlcNAc(b1-2)Man,-0.301
same,glycan array binding signal (z-score),[14],-0.494
same,glycan array binding signal (z-score),[15],0.481
same,glycan array binding signal (z-score),[16],-0.768
same,glycan array binding signal (z-score),[17],-0.487
same,glycan array binding signal (z-score),[18],3.34
same,glycan array binding signal (z-score),[19],0.377
same,glycan array binding signal (z-score),[20],0.054
same,glycan array binding signal (z-score),[21],2.44
same,glycan array binding signal (z-score),[22],-0.738
same,glycan array binding signal (z-score),[23],-0.18
same,glycan array binding signal (z-score),[24],2.61
same,glycan array binding signal (z-score),[25],-0.124
